Measurements published in PubChem BioAssay (EPA / NIEHS).
“And” between values parts separate entries of the source, which are not always exact repeats. Equal values may be shown once. Records with an inconclusive call do not appear. Where a structure was tested more than once in an assay, its records may differ in their call. The source made the active and inactive calls. Rule for the calls, unless noted: active = hit-call score of the fitted dose curve at least 0.9, where 1 is the maximum; inactive = score below 0.9.

Columns and labels:
[1] = test system: DIO2 (gene 1734); assay: CCTE_GLTED_hDIO2: CCTE's human Deiodinase 2 (DIO2) Inhibition Assay, Great Lakes Toxicology and Ecology Division (GLTED) Lab (AID 2284050; active = hit-call score of the fitted dose curve at least 0.9, where 1 is the maximum)
Summary of the method: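 Triplicate cell-free incubations (3 h) of human DIO2 with chemical preceded colorimetric Sandell-Kolthoff quantitation of liberated iodide; DMSO served as negative control for curve fitting.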

[2] = test system: DIO3 (gene 1735); assay: CCTE_GLTED_hDIO3: CCTE's human Deiodinase 3 (DIO3) Inhibition Assay, Great Lakes Toxicology and Ecology Division (GLTED) Lab (AID 2284055; active = hit-call score of the fitted dose curve at least 0.9, where 1 is the maximum;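 note: potency is for inhibition seen as loss of released iodide signal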)
Summary of the method: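 Steps: incubate adenovirus-produced hDIO3 with chemical for 3 hours; detect freed iodide via cerium-arsenic Sandell-Kolthoff colorimetry; compare with DMSO baseline.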

[3] = CCTE_Shafer_MEA_acute_AB: CCTE's Alamar Blue Assay for Cytotoxicity in the Neural Acute Assay, Shafer Lab (AID 2284069; active = hit-call score of the fitted dose curve at least 0.9, where 1 is the maximum;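 note: active compounds lower the viability signal compared with DMSO wells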)
Summary of the method: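 Cytotoxicity endpoint for acute MEA exposures of primary rat cortical neurons on day 13 or 15. Resazurin reduction is read fluorescently at 544/590 nm, with DMSO as the negative-control baseline.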

[4] = CCTE_Shafer_MEA_acute_LDH: CCTE's Lactate Dehydrogenase Assay for Cytotoxicity in the Neural Acute Assay, Shafer Lab (AID 2284086; active = hit-call score of the fitted dose curve at least 0.9, where 1 is the maximum;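 note: active means LDH release rises above DMSO vehicle level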)
Summary of the method: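 Cytotoxicity readout: spectrophotometric LDH activity in supernatant of rat primary cortical neurons, post-plating day 13 or 15, sampled after 40 min compound exposure; signal gain relative to DMSO baseline.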

[5] = CCTE_Shafer_MEA_dev_per_burst_interspike_interval: CCTE's Neural Network Formation Assay for Burst Interspike Interval, Shafer Lab (AID 2284044);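 for AC50: potency for a decrease of within-burst interspike interval below DMSO level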
Summary of the method: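 Readout is the average time between spikes inside single-electrode bursts, taken as a well mean across bursting electrodes. Cortical neurons from rat developed networks on MEA plates under continuous 12-day exposure; recordings on days 5, 7, 9 and 12 were integrated by trapezoidal AUC.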

[6] = CCTE_Shafer_MEA_dev_inter_network_spike_interval_mean: CCTE's Neural Network Formation Assay for Mean Inter-network Spike Interval, Shafer Lab (AID 2284047);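 for AC50: potency for a decrease in mean inter-network spike interval below DMSO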
Summary of the method: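 Compound was given at plating to primary rat cortical neurons and renewed with full medium changes on DIV 5 and 9. Extracellular activity was recorded on days 5, 7, 9, 12; AUC values were fitted for loss relative to DMSO control.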

[7] = CCTE_Shafer_MEA_dev_network_spike_number: CCTE's Neural Network Formation Assay for Number of Network Spikes, Shafer Lab (AID 2284048);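 for AC50: fit as a loss of signal meaning fewer network spikes than DMSO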
Summary of the method: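 Number of network spikes (coordinated firing across electrodes) recorded on days 5, 7, 9 and 12 and summarised as area under the curve. Rat cortical cultures on MEA, continuous compound exposure with full medium/treatment exchange at DIV 5 and 9.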

[8] = CCTE_Shafer_MEA_dev_network_spike_peak: CCTE's Neural Network Formation Assay for Mean Number of Electrodes in Network Spike, Shafer Lab (AID 2284049);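 for AC50: fitted for loss of signal meaning fewer electrodes in network spikes than DMSO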
Summary of the method: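 Rat cortical primary culture, 1.5 x 10^5 cells/well, 48-well MEA (16 electrodes/well). Dosing day 0 through DIV 12, full media/compound exchange DIV 5, 9. AxIS adaptive spike detection; AUC over days 5/7/9/12; loss-of-signal vs DMSO.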

[9] = CCTE_Shafer_MEA_dev_spike_duration_mean: CCTE's Neural Network Formation Assay for Mean Spike Duration, Shafer Lab (AID 2284051);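 note: mean network spike duration pooled as area under curve over DIV 5 to 12 recordings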;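 for AC50: potency for a decrease in mean network spike duration versus DMSO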
Summary of the method: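 With DMSO as baseline, loss of mean network spike duration was scored from extracellular recordings of rat cortical neurons on MEA plates. Exposure spanned plating to DIV 12; the four recording days were collapsed into one AUC value.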

[10] = CCTE_Shafer_MEA_dev_network_spike_duration_std: CCTE's Neural Network Formation Assay for Standard Deviation of Network Spike Duration, Shafer Lab (AID 2284052);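 note: area under curve of spike duration SD across recording days 5 to 12; hits are decreases in network spike duration SD versus DMSO vehicle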
Summary of the method: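 Developing networks of rat cortical neurons were exposed over twelve days in vitro on 48-well MEA plates. Trapezoidal AUC of recordings (DIV 5–12) was analysed for signal loss relative to DMSO vehicle.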

[11] = CCTE_Shafer_MEA_dev_per_network_spike_spike_number_mean: CCTE's Neural Network Formation Assay for Mean Number of Spikes in a Network Spike, Shafer Lab (AID 2284053);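 for AC50: fitted as decrease in spikes per network spike relative to DMSO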
Summary of the method: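 First, rat cortical cells (1.5 x 10^5/well) were seeded onto MEA wells; second, dosing began at plating and was refreshed on DIV 5 and 9; finally, network-spike spike counts across DIV 5–12 were summarized as AUC.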

[12] = CCTE_Shafer_MEA_dev_per_network_spike_spike_percent: CCTE's Neural Network Formation Assay for Percent of Spikes in a Network Spike, Shafer Lab (AID 2284054)
Summary of the method: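 Metric: fraction of spikes falling in a 0.05 s window at network-spike peaks. Recordings were made on days 5, 7, 9 and 12 and collapsed by trapezoidal AUC. Cultures were rat cortical neurons on MEA plates, dosed continuously from plating, re-dosed at media changes.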

[13] = CCTE_Shafer_MEA_dev_LDH: CCTE's Lactate Dehydrogenase Assay for Cytotoxicity in the Neural Network Formation Assay, Shafer Lab (AID 2284068; active = hit-call score of the fitted dose curve at least 0.9, where 1 is the maximum;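 note: exposure for twelve days from plating with re-dosing on DIV 5 and 9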)
Summary of the method: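 Developing rat cortical networks on MEA plates are exposed to compound for 12 days from plating. LDH activity is measured spectrophotometrically, with DMSO as baseline.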

[14] = CCTE_Shafer_MEA_dev_AB: CCTE's Alamar Blue Assay for Cytotoxicity in the Neural Network Formation Assay, Shafer Lab (AID 2284083; active = hit-call score of the fitted dose curve at least 0.9, where 1 is the maximum;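 note: resazurin reduction fluorescence as viability of cultured neurons; twelve days of exposure from plating with re-dosing on DIV 5 and 9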)
Summary of the method: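 Cytotoxicity companion to the developmental MEA: primary rat cortical neurons, 12-day exposure starting day 0, compound refreshed DIV 5 and 9; resazurin fluorescence, fitted against DMSO vehicle.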

[15] = CCTE_Shafer_MEA_dev_mutual_information_norm: CCTE's Neural Network Formation Assay for Mutual Information Normalization, Shafer Lab (AID 2284091);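 for AC50: mutual information between electrodes summarised as area under curve across four recording days; potency is for a decrease in mutual information relative to DMSO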
Summary of the method: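 Shared information across electrodes, tracked on days 5, 7, 9 and 12 of network development and collapsed as trapezoidal area under the curve. Rat cortical cultures were treated continuously from plating, with treatment renewed at feeds on DIV 5 and 9; DMSO baseline, negative-direction fit.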

[16] = CCTE_Shafer_MEA_dev_bursting_electrodes_number: CCTE's Neural Network Formation Assay for Number of Bursting Electrodes, Shafer Lab (AID 2284043; active = hit-call score of the fitted dose curve at least 0.9, where 1 is the maximum;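 for AC50: potency is for loss of bursting electrodes relative to DMSO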)
Summary of the method: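 Number of electrodes reaching ≥1 burst every 2 min was recorded at DIV 5, 7, 9 and 12 and collapsed as trapezoidal area under the curve. Cultures were rat cortical neurons on MEA plates, dosed continuously from plating with medium and treatment refreshed on DIV 5 and 9.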

[17] = UKN2_HCS_IMR90_neural_migration: University of Konstanz (UKN) Leist Lab Neural Crest Cell Migration Assay in human induced IMR90 Pluripotent Stem Cells (UKN2) (AID 2284204); conditions: actives raise or lower the signal
Summary of the method: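 High-content imaging of calcein-AM and Hoechst stained cells quantifies migration into a stopper-defined gap after 24 h compound exposure. Neural crest cells from IMR90 iPSC migrated 24 h in EGF/FGF N2-S medium before dosing; DMSO baseline.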

[18] = UKN5_HCS_SBAD2_cell_viability: Viability Assessment in the University of Konstanz (UKN) Leist Lab Neurite Outgrowth Assay in human iPSC-derived immature Dorsal Root Ganglia Neurons (UKN5) (AID 2284056)
Summary of the method: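 iPSC-derived immature peripheral neurons (SBAD2) seeded on Matrigel with CHIR99021, SU5402 and DAPT, dosed 1 h later for 24 h. Viability from Hoechst H-33342 and calcein-AM live staining, high-content imaging; bidirectional fit versus DMSO.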

[19] = UKN5_HCS_SBAD2_neurite_outgrowth: University of Konstanz (UKN) Leist Lab Neurite Outgrowth Assay in human iPSC-derived immature Dorsal Root Ganglia Neurons (UKN5) (AID 2284070); conditions: actives raise or lower the signal
Summary of the method: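 Neurite outgrowth is quantified as calcein-AM-labelled neurite area in human iPSC-derived peripheral neurons treated for 24 h, starting 1 h after plating in medium with CHIR99021 (1.5 uM), SU5402 (5 uM) and DAPT (5 uM).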

[20] = UKN4_HCS_LUHMES_neurite_outgrowth: University of Konstanz (UKN) Leist Lab Neurite Outgrowth Assay in human LUHMES cells (UKN4) (AID 2284206); conditions: actives raise or lower the signal
Summary of the method: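 Neurite area in dopaminergic-model LUHMES neurons is measured by high-content imaging of calcein-AM after 24 h treatment starting shortly after day-2 replating; Hoechst staining tracks viability.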

Measured: AC50

Oc1ccccc1-c1ccccc1
active: [1] 38.2 µM | [2] 89.4 µM

CCCC1COC(Cn2cncn2)(c2ccc(Cl)cc2Cl)O1 (configuration not stated)
inactive: [3] | [4]

CCOP(=S)(OCC)SCn1c(=O)oc2cc(Cl)ccc21
inactive: [3] | [4]

CNC(=O)ON=CC(C)(C)SC
active: [11] 0.549 µM
not listed: [1] | [2] | [4] | [16] | [17] | [18] | [19] | [20]
inactive: all other assays above

CON(C)C(=O)Nc1ccc(Cl)c(Cl)c1
inactive: [3]

COP(=S)(OC)Oc1nc(Cl)c(Cl)cc1Cl
not listed: [1] | [2] | [3] | [17] | [18] | [19] | [20]
inactive: all other assays above

CCCCC(CC)COC(=O)c1ccccc1C(=O)OCC(CC)CCCC (configuration not stated)
inactive: [16] | [5] | [6] | [7] | [9] | [10] | [11] | [12] | [13] | [14] | [15] | [17]
active: [16] 7.91 µM and 6.07 µM | [5] 9.06 µM | [7] 2.32 µM and 12.8 µM | [8] 15 µM and 423 nM and 8.09 µM | [9] 9.35 µM and 4.75 µM | [10] 3.05 µM | [11] 6.42 µM and 4.63 µM | [12] 7.71 µM and 22.4 µM | [13] 11.3 µM | [14] 12.4 µM | [15] 1.59 µM and 2.77 µM

CCOc1cc(Oc2ccc(C(F)(F)F)cc2Cl)ccc1[N+](=O)[O-]
inactive: [6] | [17]
active: [16] 5.27 µM | [5] 11.4 µM | [7] 6090 nM | [8] 6.67 µM | [9] 4.18 µM | [10] 1.13 µM | [11] 4.48 µM | [12] 13.2 µM | [13] 17.7 µM | [14] 30 µM | [15] 4.49 µM

CCCCNC(=O)n1c(NC(=O)OC)nc2ccccc21
active: [16] 15 µM | [8] 15 µM | [11] 15 µM | [19] 7.98 µM | [17] 10 µM | [20] 7.73 µM
not listed: [1] | [2] | [3] | [4] | [13]
inactive: all other assays above

CCNc1nc(Cl)nc(NC(C)C)n1
active: [2] 21.7 µM
not listed: [4] | [13] | [14] | [17] | [18] | [19] | [20]
inactive: all other assays above

CCCN(CCC)c1c([N+](=O)[O-])cc(S(N)(=O)=O)cc1[N+](=O)[O-]
inactive: [3] | [4]
active: [1] 141 µM | [2] 160 µM

Cc1c(F)c(F)c(COC(=O)C2C(/C=C(\Cl)C(F)(F)F)C2(C)C)c(F)c1F (configuration not stated)
inactive: [5] | [6] | [3]
active: [16] 2.72 µM | [7] 311 nM | [9] 2.15 µM | [10] 0.893 µM | [11] 1.98 µM | [12] 1.45 µM | [13] 18 µM | [14] 17.4 µM | [15] 0.302 µM

C=CCC1=C(C)[C@@H](OC(=O)[C@@H]2[C@@H](C=C(C)C)C2(C)C)CC1=O
inactive: [5] | [6] | [7] | [10] | [11] | [12] | [3] | [4]
active: [16] 10 µM | [8] 10 µM | [14] 1.98 µM | [15] 2.61 µM

COC(=O)N(OC)c1ccccc1COc1ccn(-c2ccc(Cl)cc2)n1
active: [16] 123 nM and 13 nM | [5] 269 nM and 50 nM | [6] 0.128 µM | [7] 66.9 nM | [8] 72.5 nM and 15.9 nM | [9] 88.7 nM and 9.7 nM | [10] 0.0788 µM | [11] 82.2 nM and 11 nM | [12] 157 nM and 13.6 nM | [13] 54.7 nM and 5.99 nM | [14] 120 nM and 25.3 nM | [15] 57.3 nM and 9.62 nM | [17] 29.2 µM
inactive: [6] | [7] | [10] | [3] | [4]
